PRMT1 inh: inhibitors of human PRMT1; recombinant PRMT1, activity-based probe fluorescence polarization; inhibition, % at 2.79 µM; 370,000 tested, 1.3% active;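 active means inhibition above about 21% made by adding two undisclosed values, limit read from the data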
ALR inh: human ALR oxidase inhibition via reduced H2O2; P55789; purified ALR, DTT oxidation, H2O2 HRP-luminol luminescence; inhibition, % (concentration not given with the values); 290,000 tested, 3.8% active;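 active means mean replicate inhibition above about 79%, with every replicate also reaching it, limit read from the data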
rCAG binder: r(CAG) repeat RNA binding | TO-PRO-1 dye displacement fluorescence | 370,000 tested, 1.3% active | inhibition, % at 3 µM;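 active means inhibition above the plate cutoff, the mean of all test compounds on that plate plus 3 SD, cut at about 35% in these data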;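 further: 0% = DMSO alone and 100% = 100 µM mitoxantrone as full dye displacement; higher means more dye released from RNA so lower well fluorescence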
ABHD5-PLIN5 inh: ABHD5-PLIN5 protein interaction inhibition; Q00G26+Q8WTS1; Split G. princeps luciferase complementation, luminescence, 4 h; inhibition, % at 4 µM; 360,000 tested, 0.78% active;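 active means inhibition above the mean inhibition across every tested compound plus 3 SD, cut at about 22% in these data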;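 further: 0% = DMSO only wells and the 100% control is not disclosed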
Target sequence (Q00G26 whole entry, looked up): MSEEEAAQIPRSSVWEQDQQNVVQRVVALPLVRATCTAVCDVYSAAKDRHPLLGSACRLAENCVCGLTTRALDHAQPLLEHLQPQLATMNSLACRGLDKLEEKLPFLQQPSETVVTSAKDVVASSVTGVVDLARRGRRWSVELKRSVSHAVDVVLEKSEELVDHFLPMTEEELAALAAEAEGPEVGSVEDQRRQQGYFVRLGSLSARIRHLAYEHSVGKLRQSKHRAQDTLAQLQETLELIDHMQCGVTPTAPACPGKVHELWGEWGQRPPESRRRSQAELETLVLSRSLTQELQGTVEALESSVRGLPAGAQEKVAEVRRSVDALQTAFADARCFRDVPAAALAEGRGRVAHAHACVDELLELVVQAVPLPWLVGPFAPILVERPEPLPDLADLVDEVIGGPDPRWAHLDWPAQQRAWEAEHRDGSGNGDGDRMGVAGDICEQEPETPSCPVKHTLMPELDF
Target sequence (Q8WTS1 whole entry, looked up): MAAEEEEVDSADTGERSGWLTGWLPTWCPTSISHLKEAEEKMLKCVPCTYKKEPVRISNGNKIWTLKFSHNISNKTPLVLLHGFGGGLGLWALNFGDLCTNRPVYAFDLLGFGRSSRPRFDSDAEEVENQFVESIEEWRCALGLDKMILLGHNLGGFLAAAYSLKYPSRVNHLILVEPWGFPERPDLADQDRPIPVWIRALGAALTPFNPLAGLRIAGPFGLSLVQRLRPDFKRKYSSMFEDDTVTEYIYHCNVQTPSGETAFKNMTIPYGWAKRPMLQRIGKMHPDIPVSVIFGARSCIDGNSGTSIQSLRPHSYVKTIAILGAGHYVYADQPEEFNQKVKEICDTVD
LANA-H2B inh: blocks KSHV LANA binding to histone H2A/H2B | Q9QR71 | 320,000 tested, 0.6% active | inhibition, % (no concentration beside the values) | cell-free LANA-H2A/H2B peptide, fluorescence polarization; in the data active means inhibition mostly above about 10%, no sharp cut-off; inactive means mostly below about 6.7%
Rtt109 HAT inh: inhibitors of Candida albicans Rtt109/Vps75 histone acetyltransferase; 330,000 tested, 0.16% active; Q5AAJ8; purified Rtt109/Vps75, ThioGlo CoA-SH fluorescence, 4 h; AID 540336; inhibition, % at 34.9 µM;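 active means inhibition of at least 50% in every replicate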
* = called active by the depositor. This is a sample that favours compounds with a hit; in the whole collection about 5.9% have one here.

Screening COc1ccc(-c2ccc(/C=C3/C(=N)N4C=CSC4=NC3=O)o2)c([N+](=O)[O-])c1 returned PRMT1 inh 3, ALR inh -33, rCAG binder 25, ABHD5-PLIN5 inh -8, LANA-H2B inh 0 and Rtt109 HAT inh 0.
For CCN(CC)c1ccc(NC(=O)Cn2cc3c(n2)CCC(C)C3)c(C)c1 (stereo not given) the results were PRMT1 inh -2, ALR inh 99*, rCAG binder -6, ABHD5-PLIN5 inh 3, LANA-H2B inh -5 and Rtt109 HAT inh -6.
`COc1cccc(CNc2ccc3[nH]c(=O)[nH]c3c2)c1OCc1ccccc1Cl` gave PRMT1 inh 14, ALR inh 97*, rCAG binder -4, ABHD5-PLIN5 inh -1, LANA-H2B inh 10 and Rtt109 HAT inh -1.
O=C(Nc1cccc(C(=O)O)c1)/C(=C/c1ccc([N+](=O)[O-])cc1)NC(=O)c1ccccc1 was read as PRMT1 inh -3, ALR inh -9, rCAG binder 7, ABHD5-PLIN5 inh 3, LANA-H2B inh 0 and Rtt109 HAT inh 16.
For CCOc1ccc(C2C(C#N)=C(N)Oc3cc(C)n(Cc4ccco4)c(=O)c32)cc1OC (stereo not given) the results were PRMT1 inh 2, ALR inh -21, rCAG binder 5, ABHD5-PLIN5 inh 17, LANA-H2B inh 0 and Rtt109 HAT inh -3.
`COc1cccc(N2CCN(S(=O)(=O)c3cccc4cccnc34)CC2)c1` gave PRMT1 inh -2, ALR inh 94*, rCAG binder -4, ABHD5-PLIN5 inh 1, LANA-H2B inh 3 and Rtt109 HAT inh 7.
`Cc1cc(C)c2c(=O)[nH]c(SCC(=O)Nc3ccc(N(C)C)cc3)nc2n1` gave PRMT1 inh 7, ALR inh 99*, rCAG binder 19, ABHD5-PLIN5 inh -3, LANA-H2B inh -5 and Rtt109 HAT inh 9.
For O=S(=O)(c1ccc2c(c1)CCN2)N1CCOCC1 the results were PRMT1 inh 1, ALR inh 78*, rCAG binder 4, ABHD5-PLIN5 inh 1, LANA-H2B inh -3 and Rtt109 HAT inh 7.
Screening COc1ccc(/C=N/NC(=O)Cn2c(Cc3ccc(OC)c(OC)c3)nc3ccccc32)cc1OC returned PRMT1 inh -3, ALR inh -14, rCAG binder -1, ABHD5-PLIN5 inh 1, LANA-H2B inh 2 and Rtt109 HAT inh 5.
`C/C(=N\NC(=O)c1cccc(S(=O)(=O)Nc2ccc(C)cc2C)c1)c1ccncc1` gave PRMT1 inh 0, rCAG binder 8, ABHD5-PLIN5 inh -16 and Rtt109 HAT inh 0.
Screening COC(CNS(=O)(=O)c1cc2c3c(c1)CCN3C(=O)CC2)OC returned PRMT1 inh 3, ALR inh -19, rCAG binder 2, ABHD5-PLIN5 inh -6, LANA-H2B inh -6 and Rtt109 HAT inh 5.
Screening O=C(NCC1CCCO1)C1CCN(S(=O)(=O)c2cc(Cl)ccc2Cl)CC1 (stereo not given) returned PRMT1 inh -3, ALR inh 37, rCAG binder -1, ABHD5-PLIN5 inh -13, LANA-H2B inh 13* and Rtt109 HAT inh -10.
Screening COc1ccc(/C=N/NC(=O)c2ccccc2O)cc1CN1CCOCC1 returned PRMT1 inh 3, ALR inh 3, rCAG binder -1, ABHD5-PLIN5 inh -3, LANA-H2B inh -4 and Rtt109 HAT inh -3.
`O=C(Nc1nc2ccccc2s1)Nc1ccc([N+](=O)[O-])cc1Cl` gave LANA-H2B inh -2.
`CN(c1ccc(OCC(=O)Nc2ccccc2C(=O)O)cc1)S(=O)(=O)c1ccc(Cl)cc1` gave PRMT1 inh 2, ALR inh 63, rCAG binder 55*, ABHD5-PLIN5 inh -4, LANA-H2B inh 6 and Rtt109 HAT inh -9.
Cc1ccc(N=Nc2ccc(O)cc2)c(Br)c1 was read as PRMT1 inh -2, ALR inh 92*, rCAG binder 10, ABHD5-PLIN5 inh -2, LANA-H2B inh 4 and Rtt109 HAT inh 2.
`CC(=O)Nc1ccc(NC(=O)COC(=O)CCCc2c[nH]c3ccccc23)cc1` gave PRMT1 inh -4, ALR inh 94*, rCAG binder 5, ABHD5-PLIN5 inh 2, LANA-H2B inh 3 and Rtt109 HAT inh 0.
Screening COc1ccccc1NS(=O)(=O)c1ccc(C(=O)NCCCN2CCOCC2)cc1 returned PRMT1 inh -5, rCAG binder 0, ABHD5-PLIN5 inh 9 and Rtt109 HAT inh 21.
Screening COC(=O)C1=C(C)N(Cc2ccccc2C(F)(F)F)C(=NCc2cc(OC)c(OC)c(OC)c2)NC1c1cccc(C(F)(F)F)c1 (stereo not given) returned PRMT1 inh -1 and rCAG binder -2.
For Cc1ccccc1-n1c(SCc2c(C)noc2C)nnc1-c1ccncc1 the results were PRMT1 inh -3, ALR inh -33, rCAG binder 0, ABHD5-PLIN5 inh 4, LANA-H2B inh -2 and Rtt109 HAT inh 8.
For CCOc1ccccc1-c1c2cc(O)c(=O)cc-2oc2cc(O)c(O)cc12 the results were ABHD5-PLIN5 inh 27* and Rtt109 HAT inh 6.
Screening COc1ccccc1N1CCN(C(=O)CSc2ccccc2)CC1 returned PRMT1 inh 6, ALR inh 99*, rCAG binder -4, ABHD5-PLIN5 inh 1, LANA-H2B inh -1 and Rtt109 HAT inh 0.
For COc1ccc(NC(=O)c2cc(-c3ccc(C)o3)nc3ccccc23)cc1OC the results were PRMT1 inh 8, ALR inh -9, rCAG binder 18, ABHD5-PLIN5 inh 34*, LANA-H2B inh -4 and Rtt109 HAT inh 1.
Cc1sc(N)c(C(=O)c2ccccc2Cl)c1C was read as PRMT1 inh 2, ALR inh 99*, rCAG binder 2, ABHD5-PLIN5 inh -6, LANA-H2B inh 3 and Rtt109 HAT inh 1.
`Cc1nc2c(C)cccn2c1/C(O)=C1\C(=O)C(=O)N(CCN(C)C)C1c1ccccc1` (stereo not given) gave PRMT1 inh -1, ALR inh 4, rCAG binder -2, ABHD5-PLIN5 inh 2, LANA-H2B inh 12* and Rtt109 HAT inh -25.
`N#Cc1ccc(NC(=O)CSc2nc3[nH]c(=O)cc(O)c3s2)cc1` gave PRMT1 inh 9, ALR inh 99*, rCAG binder 26, ABHD5-PLIN5 inh -4 and Rtt109 HAT inh 1.
CC1(C(=O)NS(=O)(=O)c2ccc(C#N)cc2)CCN1C(=O)C1(c2ccc(Cl)cc2)CCC1 (stereo not given) was read as PRMT1 inh 0, rCAG binder 15 and ABHD5-PLIN5 inh -7.
C[C@@H]1CN([C@H](C)CO)C(=O)c2c(c3ccccc3n2C)-c2ccccc2CO[C@H]1CN(C)C(=O)c1cc(Cl)cc(Cl)c1 was read as PRMT1 inh 7, rCAG binder 7 and ABHD5-PLIN5 inh 0.
`Cc1ccc(-n2c(SCC(=O)c3ccccc3Cl)nnc2-c2cnccn2)cc1` gave PRMT1 inh -1 and rCAG binder 2.

Screening results from PubChem BioAssay.
